IL-1B inflam inh – inhibitors of inflammasome signaling (IL-1 beta secretion); THP-1 LPS/ATP IL-1B secretion, AlphaLISA, 16 h; stronger effect = lower value; activity change, % at 57.5 µM; 360,000 tested, 4.7% active; AID 743279; in the data active = activity change below about -50%; inconclusive = mostly about -30% to -49%; also: % is scaled to controls: 0 for no effect and ±100 for the full control effect
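THP-1 cells pretreated 1 hr with compounds (up to 57.5 uM final), then stimulated with LPS (250 ng/mL final) plus ATP (1.25 mM final); secreted IL-1B measured by AlphaLISA after 16 hr, decreased signal indicating inhibition.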
DT40 TDP1 no CPT – qHTS for Inhibitors of human tyrosyl-DNA phosphodiesterase 1 (TDP1): qHTS in cells in absence of CPT; DT40 Tdp1-/- hTDP1 cells, no CPT, ATP luminescence, 48 h; Potency, µM (top dose mostly 46.2 µM), without a hit: top-dose activity change, negative = growth inhibition, usual class: inhibitors; 420,000 tested, 15% active; AID 686978, 2013; also: potency is read from the fitted curve at half-maximal effect; % is scaled to controls: 0 for no effect and ±100 for the full control effect; nearly all actives have a fitted effect of over 55% in size
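A cellular qHTS used chicken DT40 cells lacking endogenous Tdp1 but carrying stably transfected human TDP1. Compounds were applied without camptothecin, and cell growth kinetics were judged by ATP-dependent luminescence after ≥48 hr.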
TDP1 cell CPT – DT40-hTDP1 cell growth loss with CPT; AID 686979; Potency, µM (highest dose often 46.2 µM), inactives show at the highest dose activity change, negative = growth inhibition, most hits filed as inhibitors; 420,000 tested, 12% active; chicken DT40 Tdp1-/-;hTDP1 cells + 20 nM CPT, ATP luminescence, 48 h; also: potency is read from the fitted curve at half-maximal effect; % is scaled to controls: 0 for no effect and ±100 for the full control effect; nearly all actives have a fitted effect of over 55% in size
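Chicken DT40 Tdp1-/- cells stably complemented with human TDP1 were seeded at 400 cells/well in medium containing 20 nM camptothecin, exposed to pin-transferred compounds, and grown at 37 °C for at least 48 hr. Viability was read as ATP luminescence.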
HepG2 viability – kills HepG2 cells in TGF-b inhibitor counter-screen; Potency, µM (highest dose often 46.1 µM), for inactives: at the top dose activity change, negative = cytotoxicity, actives largely listed as cytotoxic; HepG2 CAGA-GFP viability, ATP luminescence, 18 h; 410,000 tested, 0.76% active; also: potency is read from the fitted curve at half-maximal effect
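CellTiter-Glo luminescence gave cytotoxicity after 18 hours at 37 degrees C. The cells were HepG2 CAGA-GFP in 1% FBS DMEM, stimulated with 500 pg/mL TGF-beta after compound addition. %Activity was normalised to no-cell wells (complete cell-killing) and DMSO (no toxicity), and curves were fitted and classified.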
TDP1 inh – inhibitors of human tyrosyl-DNA phosphodiesterase TDP1. Q9NUW8. recombinant TDP1, AlphaScreen DNA substrate cleavage. Potency, µM (series often up to 130 µM), inactives show at the highest dose activity change, negative = inhibition, most hits filed as inhibitors. 350,000 tested, 0.28% active. AID 485290; also: potency is read from the fitted curve at half-maximal effect; % is scaled to controls: 0 for no effect and ±100 for the full control effect; nearly all actives have a fitted effect of over 40% in size
Target sequence (Q9NUW8 whole entry, looked up): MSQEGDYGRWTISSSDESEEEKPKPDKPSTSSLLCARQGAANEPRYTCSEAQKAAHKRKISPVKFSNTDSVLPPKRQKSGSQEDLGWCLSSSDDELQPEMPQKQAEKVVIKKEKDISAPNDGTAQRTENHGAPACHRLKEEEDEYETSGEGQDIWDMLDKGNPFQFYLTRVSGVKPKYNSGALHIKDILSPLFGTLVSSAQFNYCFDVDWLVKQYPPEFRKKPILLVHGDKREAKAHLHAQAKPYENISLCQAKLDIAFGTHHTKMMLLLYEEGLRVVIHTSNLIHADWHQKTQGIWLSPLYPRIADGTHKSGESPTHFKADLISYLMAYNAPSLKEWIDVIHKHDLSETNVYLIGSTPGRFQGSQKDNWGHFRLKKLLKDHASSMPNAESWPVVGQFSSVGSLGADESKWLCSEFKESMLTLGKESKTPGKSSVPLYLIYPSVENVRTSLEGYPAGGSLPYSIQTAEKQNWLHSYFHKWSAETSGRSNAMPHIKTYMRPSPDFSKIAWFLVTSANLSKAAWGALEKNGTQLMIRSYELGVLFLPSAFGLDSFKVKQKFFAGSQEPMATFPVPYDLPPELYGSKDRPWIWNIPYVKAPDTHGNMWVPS
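Here, a 5' biotin and 3' phosphotyrosine-FITC DNA oligonucleotide reports Tdp1 activity: intact substrate bridges AlphaScreen beads, while cleavage leaves a 3' phosphate and drops signal. All incubations at room temperature.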
TGFb SMAD3 inh – blocks TGF-b signaling. 410,000 tested, 1.2% active. Potency, µM (highest dose often 46.1 µM), for inactives: at the highest dose activity, negative = inhibition, hits mostly inhibitors. AID 588855. HepG2 CAGA-GFP TGF-b/SMAD3 reporter, GFP fluorescence, 18 h; TGF-beta stimulated, 500 pg/mL final; also: potency is read from the fitted curve at half-maximal effect; % is scaled to controls: 0 for no effect and ±100 for the full control effect; nearly all actives have a fitted effect of over 65% in size
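HEPG2 CAGA-GFP reporter cells (1000/well, DMEM with 1% FBS) received compounds, then recombinant TGF-beta at 500 pg/mL final for 18 hours at 37 degrees C. Per-cell GFP summed per well was normalised to unstimulated and stimulated DMSO controls before curve fitting.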
Starred values were filed as active, the others as inactive; i = inactive; u = inconclusive; x = no result shown; [ ] = dose if it differs, or a comment. Hits are enriched below; roughly 19% of the tested compounds scored in any of these assays. Unless noted, calls follow the shape of the dose curve; as a rule, active = well fitted curve in the direction sought with a large enough effect; inconclusive = small, poorly fitted or top-dose-only effect, or another doubt; inactive = no such curve, though single readings can be large; an effect the other way counts as inactive or inconclusive.

SMILES	IL-1B inflam inh	DT40 TDP1 no CPT	TDP1 cell CPT	HepG2 viability	TDP1 inh	TGFb SMAD3 inh
O=C1CC(C(=O)N2CCCC(c3nc(-c4ccncc4)ncc3-c3ccccc3)C2)C2(CCCCC2)O1 (stereo not given)	x	-5.0%	15.2%[9.04 µM]	x	x	x
Cc1cc(S(=O)(=O)Nc2ccc(C(=O)NCC(C)(C)N3CCOCC3)cc2)ccc1F	14.6	16.9%	-18.7%	-2.9%	3.4%	12.4%
Cc1ccccc1OCC(=O)N1N=C(C(F)(F)F)CC1(O)C(C)(C)C (stereo not given)	-10.9	16.4µM*	u	11.2µM*	5.0%	u
Cc1cccc(OCC(=O)Nc2ccccc2C(=O)OCc2cc(=O)n3nc(C)sc3n2)c1	x	-29.3%	-6.1%	5.8%	1.2%	-1.6%
O=C(c1ccccc1)c1ccc(Sc2ccc([N+](=O)[O-])cc2)cc1	-15.7	u	u	-3.3%	-4.1%	-4.7%
O=S(=O)(c1ccc2c(c1)OCCO2)N1CCC(c2nc3ccc(Cl)cc3[nH]2)CC1	-71.6*	11.6µM*	8.2µM*	-50.4%	4.2%	u
CC/C(=C/c1ccccc1)c1cc(Oc2ccccc2)cc2oc3ccccc3c12	x	-17.4%	-10.2%	35.5%	x	-0.3%
COc1cc(/C=C/C(=O)Nc2ccc(OC)c(S(=O)(=O)N3CCOCC3)c2)ccc1OC(F)F	-19.6	16.4µM*	18.4µM*	0.3%	0.6%	u
COc1ccc2c(c1)C1=NN(/C(C)=C\C(C)=O)C(c3ccccc3)C1CC2 (stereo not given)	22.5	u	18.4µM*	-20.9%	-5.0%	u
CCN1C(=O)CSc2ccc(C(=O)NC3CCCCC3)cc21	12.0	20µM*	35.5µM*	-2.1%	0.0%	1.8%
CC1=C(C(=O)Nc2cccnc2)C(c2ccc(Cl)cc2)n2nc(-c3ccccc3)nc2N1 (stereo not given)	x	u	16.4µM*	-36.2%	3.2%	u
Cc1nc(S(=O)(=O)N(C)c2ccccc2)c(C#N)c(C)c1Cl	u	23.1µM*	23.1µM*	-37.5%	-4.0%	u
COc1ccc(S(=O)(=O)N2CCOCC2)cc1NC(=O)COC(=O)C1CC1C (stereo not given)	11.0	-3.7%	-13.6%	4.0%	1.9%	6.1%
CC(C)(C)C(=O)Nc1sc2c(c1C#N)CCC2	14.8	0.4%	-0.2%	5.8%	0.0%	26.2%
COc1ccccc1CNC(=O)CN(C)S(=O)(=O)c1ccc(Br)s1	-14.8	-22.1%	-2.9%	3.4%	1.3%	7.9%
COc1ccc(-c2cc(C(=O)N3CC4(C)CC3CC(C)(C)C4)no2)cc1 (stereo not given)	-53.4*	u	u	0.6%	3.9%	5.8%
COc1cccc(CNC(=O)CCc2c(C)nc3c(c(C)nn3-c3ccc(C)c(C)c3)c2C)c1	x	20.6µM*	20.6µM*	-17.2%	2.5%	-3.1%
CS(=O)(=O)N(CC(=O)NCc1ccc(Cl)cc1)C1CCCCC1	-14.6	14.6µM*	20.6µM*	1.3%	0.7%	-2.4%
O=c1[nH]c(N/N=C/c2ccccc2Br)nnc1-c1ccccc1	-8.0	23.1µM*	14.6µM*	-40.6%	5.4%	-20.0%
CCOC(=O)C1CCN(C(=O)c2ccc(OCC(=O)Nc3ccc(OCC)cc3)c(OC)c2)CC1	-23.2	16.4µM*	20.6µM*	-6.9%	2.7%[0.505 µM]	-2.7%
CCOC(=O)c1c(S(=O)(=O)NCC(=O)N(C)c2ccc(C)cc2)c(C)n(C)c1C	x	-14.3%	-26.2%	-4.5%	0.5%	-0.5%
